Laboratory results taken from PubChem BioAssay AID1159580 (chemical genetic matrix, 2015).
Screen size: about 5,500 compounds; about 2,000 (36%) were called active. Inconclusive results (about 18%) are left out. Rule as the data show it: active = normalized growth mostly below about 0.91 (no sharp cut-off); inconclusive = no clear call, values can overlap the other calls; inactive = mostly above about 0.92. The list shows a part of the results.

Assay: chemical genetic growth profiling, strain panel (AID 1159580);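 also: tested at 20 µM; growth read once vehicle control cultures reached saturation at 30 °C; 1 = growth at the plate median or of vehicle wells; lower values mean less growth of the strain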
Conditions: S. cerevisiae deletion strains, growth OD

Measured: normalized growth

CCCCC(CC)CN1CN(CC(CC)CCCC)CC(C)(N)C1 (stereo not drawn)
active: locus YAL013W, strain DEP1, active compounds read low 0.14 | locus YAL021C, strain ccr4, active compounds read low 0.0639 | locus YAL026C, strain drs2, active compounds read low 0.0615 | locus YAL030W, strain snc1, active compounds read low 0.0534 | locus YBL061C, strain skt5, active compounds read low 0.0552 | locus YBR009C, strain hhf1, active compounds read low 0.0618 | locus YBR021W, strain FUR4, active compounds read low 0.168 | locus YBR023C, strain chs3, active compounds read low 0.0607 | locus YBR171W, strain sec66, active compounds read low 0.0721 | locus YBR229C, strain ROT2, active compounds read low 0.816 | locus YBR231C, strain swc5, active compounds read low 0.0597 | locus YBR279W, strain paf1, active compounds read low 0.088 | locus YCL011C, strain gbp2, active compounds read low 0.0548 | locus YCL016C, strain dcc1, active compounds read low 0.0625 | locus YCL029C, strain bik1, active compounds read low 0.573 | locus YCL061C, strain MRC1, active compounds read low 0.062 | locus YCL069W, strain vba3, active compounds read low 0.0607 | locus YCR088W, strain abp1, active compounds read low 0.0577 | locus YDL005C, strain med2, active compounds read low 0.0691 | locus YDL035C, strain GPR1, active compounds read low 0.329 | locus YDL040C, strain nat1, active compounds read low 0.055 | locus YDL074C, strain BRE1, active compounds read low 0.228 | locus YDL101C, strain DUN1, active compounds read low 0.417 | locus YDL134C, strain PPH21, active compounds read low 0.58 | locus YDL192W, strain arf1, active compounds read low 0.0997 | locus YDR001C, strain nth1, active compounds read low 0.0567 | locus YDR069C, strain doa4, active compounds read low 0.0614 | locus YDR101C, strain arx1, active compounds read low 0.573 | locus YDR137W, strain rgp1, active compounds read low 0.111 | locus YDR150W, strain NUM1, active compounds read low 0.801 | locus YDR159W, strain sac3, active compounds read low 0.0869 | locus YDR162C, strain NBP2, active compounds read low 0.233 | locus YDR195W, strain ref2 0.116 | locus YDR297W, strain sur2, active compounds read low 0.0539 | locus YDR318W, strain mcm21, active compounds read low 0.471 | locus YDR334W, strain swr1, active compounds read low 0.0598 | locus YDR335W, strain msn5, active compounds read low 0.0571 | locus YDR388W, active compounds read low 0.15 | locus YDR392W, strain spt3, active compounds read low 0.0725 | locus YDR502C, strain sam2, active compounds read low 0.401 | locus YEL003W, strain gim4, active compounds read low 0.0521 | locus YEL037C, strain rad23, active compounds read low 0.0554 | locus YEL061C, strain CIN8 (second series), active compounds read low 0.0574 | locus YEL061C, strain CIN8, active compounds read low 0.472 | locus YER015W, strain faa2, active compounds read low 0.0593 | locus YER016W, strain bim1, active compounds read low 0.0563 | locus YER110C, active compounds read low 0.627 | locus YER111C, strain swi4, active compounds read low 0.0661 | locus YER155C, strain BEM2 (second series), active compounds read low 0.0846 | locus YER155C, strain BEM2, active compounds read low 0.425 | locus YER167W, strain BCK2, active compounds read low 0.55 | locus YFR010W, strain ubp6, active compounds read low 0.0701 | locus YGL086W, strain mad1, active compounds read low 0.283 | locus YGL167C, strain pmr1, active compounds read low 0.0684 | locus YGL173C, strain kem1, active compounds read low 0.0624 | locus YGL227W, strain vid30, active compounds read low 0.0601 | locus YGL240W, strain doc1, active compounds read low 0.0704 | locus YGL248W, strain PDE1, active compounds read low 0.633 | locus YGL253W, strain hxk2, active compounds read low 0.0538 | locus YGR078C, strain PAC10, active compounds read low 0.469 | locus YGR135W, strain pre9, active compounds read low 0.381 | locus YGR229C, strain SMI1, active compounds read low 0.0664 | locus YGR252W, strain gcn5, active compounds read low 0.224 | locus YHR013C, strain ard1, active compounds read low 0.124 | locus YHR027C, strain rpn1, active compounds read low 0.0601 | locus YHR030C, strain SLT2, active compounds read low 0.133 | locus YHR079C, strain IRE1 (second series), active compounds read low 0.573 | locus YHR094C, strain hxt1, active compounds read low 0.911 | locus YHR129C, strain ARP1, active compounds read low 0.716 | locus YHR142W, strain chs7, active compounds read low 0.077 | locus YHR200W, strain rpn10, active compounds read low 0.214 | locus YIL066C, strain RNR3, active compounds read low 0.45 | locus YIL073C, strain SPO22, active compounds read low 0.364 | locus YIR030C, strain dcg1, active compounds read low 0.651 | locus YJL092W, strain hpr5, active compounds read low 0.0575 | locus YJL095W, strain BCK1 (second series), active compounds read low 0.0537 | locus YJL095W, strain BCK1, active compounds read low 0.188 | locus YJL115W, strain asf1, active compounds read low 0.068 | locus YJL129C, strain trk1, active compounds read low 0.083 | locus YJL134W, strain LCB3, active compounds read low 0.918 | locus YJL154C, strain vps35, active compounds read low 0.0563 | locus YJL164C, strain tpk1, active compounds read low 0.0598 | locus YJL166W, strain qcr8, active compounds read low 0.0595 | locus YJL168C, strain set2, active compounds read low 0.826 | locus YJL187C, strain SWE1 (second series), active compounds read low 0.513
inactive: locus YDL185W, strain tfp1, active compounds read low 1.02 | locus YGL078C, strain dbp3, active compounds read low 1 | locus YIL125W, strain kgd1, active compounds read low 1.01
